The values that follow come from PubChem BioAssay.

Assay [1] can be described thus: binders of probe aFSTL3 on microarray, primary screen, stem cell growth factor project, biochemical, small-molecule microarray, fluorescence 635/667 (AID 1064).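 Further: measures binding of the biotinylated anti-FSTL3 antibody to printed compounds.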 Conditions: higher = more signal.
The nature of assay [2]: binders from COS7 lysate, DM2A8 probe, primary screen, torsin A project, cell lysate, small-molecule microarray, fluorescence 635/667 (AID 1065). The conditions noted are these: higher = more signal, COS7 lysate expressing mutant human TOR1A.
Assay [3] in a line: binders of probe aFGF2 on microarray, primary screen, stem cell growth factor project, biochemical, small-molecule microarray, fluorescence 635/667 (AID 1067).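 Further: measures binding of biotinylated aFGF2 protein to printed compounds on slides; z-score merges feature fluorescence and signal-to-noise across triplicate slides.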 The conditions noted are these: higher = more signal.
A short description of assay [4]: binders of probe aFGF10 on microarray, primary screen, stem cell growth factor project, biochemical, small-molecule microarray, fluorescence 635/667 (AID 1071).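 Further: score merges 667 nm spot intensity and signal to noise from triplicate slides.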 Conditions: higher = more signal.
The target of assay [5] is Neurogenic locus notch homolog protein 2 (Homo sapiens) (UniProt Q04721). The assay can be described thus: Notch2 binders on small-molecule microarrays, primary screen, biochemical, small-molecule microarray, 635 nm fluorescence, stem cell growth factors (AID 1073). The conditions noted are these: Notch2 binding, higher = more signal.
Sequence of Neurogenic locus notch homolog protein 2 (Homo sapiens) (Q04721 whole entry, looked up, canonical isoform): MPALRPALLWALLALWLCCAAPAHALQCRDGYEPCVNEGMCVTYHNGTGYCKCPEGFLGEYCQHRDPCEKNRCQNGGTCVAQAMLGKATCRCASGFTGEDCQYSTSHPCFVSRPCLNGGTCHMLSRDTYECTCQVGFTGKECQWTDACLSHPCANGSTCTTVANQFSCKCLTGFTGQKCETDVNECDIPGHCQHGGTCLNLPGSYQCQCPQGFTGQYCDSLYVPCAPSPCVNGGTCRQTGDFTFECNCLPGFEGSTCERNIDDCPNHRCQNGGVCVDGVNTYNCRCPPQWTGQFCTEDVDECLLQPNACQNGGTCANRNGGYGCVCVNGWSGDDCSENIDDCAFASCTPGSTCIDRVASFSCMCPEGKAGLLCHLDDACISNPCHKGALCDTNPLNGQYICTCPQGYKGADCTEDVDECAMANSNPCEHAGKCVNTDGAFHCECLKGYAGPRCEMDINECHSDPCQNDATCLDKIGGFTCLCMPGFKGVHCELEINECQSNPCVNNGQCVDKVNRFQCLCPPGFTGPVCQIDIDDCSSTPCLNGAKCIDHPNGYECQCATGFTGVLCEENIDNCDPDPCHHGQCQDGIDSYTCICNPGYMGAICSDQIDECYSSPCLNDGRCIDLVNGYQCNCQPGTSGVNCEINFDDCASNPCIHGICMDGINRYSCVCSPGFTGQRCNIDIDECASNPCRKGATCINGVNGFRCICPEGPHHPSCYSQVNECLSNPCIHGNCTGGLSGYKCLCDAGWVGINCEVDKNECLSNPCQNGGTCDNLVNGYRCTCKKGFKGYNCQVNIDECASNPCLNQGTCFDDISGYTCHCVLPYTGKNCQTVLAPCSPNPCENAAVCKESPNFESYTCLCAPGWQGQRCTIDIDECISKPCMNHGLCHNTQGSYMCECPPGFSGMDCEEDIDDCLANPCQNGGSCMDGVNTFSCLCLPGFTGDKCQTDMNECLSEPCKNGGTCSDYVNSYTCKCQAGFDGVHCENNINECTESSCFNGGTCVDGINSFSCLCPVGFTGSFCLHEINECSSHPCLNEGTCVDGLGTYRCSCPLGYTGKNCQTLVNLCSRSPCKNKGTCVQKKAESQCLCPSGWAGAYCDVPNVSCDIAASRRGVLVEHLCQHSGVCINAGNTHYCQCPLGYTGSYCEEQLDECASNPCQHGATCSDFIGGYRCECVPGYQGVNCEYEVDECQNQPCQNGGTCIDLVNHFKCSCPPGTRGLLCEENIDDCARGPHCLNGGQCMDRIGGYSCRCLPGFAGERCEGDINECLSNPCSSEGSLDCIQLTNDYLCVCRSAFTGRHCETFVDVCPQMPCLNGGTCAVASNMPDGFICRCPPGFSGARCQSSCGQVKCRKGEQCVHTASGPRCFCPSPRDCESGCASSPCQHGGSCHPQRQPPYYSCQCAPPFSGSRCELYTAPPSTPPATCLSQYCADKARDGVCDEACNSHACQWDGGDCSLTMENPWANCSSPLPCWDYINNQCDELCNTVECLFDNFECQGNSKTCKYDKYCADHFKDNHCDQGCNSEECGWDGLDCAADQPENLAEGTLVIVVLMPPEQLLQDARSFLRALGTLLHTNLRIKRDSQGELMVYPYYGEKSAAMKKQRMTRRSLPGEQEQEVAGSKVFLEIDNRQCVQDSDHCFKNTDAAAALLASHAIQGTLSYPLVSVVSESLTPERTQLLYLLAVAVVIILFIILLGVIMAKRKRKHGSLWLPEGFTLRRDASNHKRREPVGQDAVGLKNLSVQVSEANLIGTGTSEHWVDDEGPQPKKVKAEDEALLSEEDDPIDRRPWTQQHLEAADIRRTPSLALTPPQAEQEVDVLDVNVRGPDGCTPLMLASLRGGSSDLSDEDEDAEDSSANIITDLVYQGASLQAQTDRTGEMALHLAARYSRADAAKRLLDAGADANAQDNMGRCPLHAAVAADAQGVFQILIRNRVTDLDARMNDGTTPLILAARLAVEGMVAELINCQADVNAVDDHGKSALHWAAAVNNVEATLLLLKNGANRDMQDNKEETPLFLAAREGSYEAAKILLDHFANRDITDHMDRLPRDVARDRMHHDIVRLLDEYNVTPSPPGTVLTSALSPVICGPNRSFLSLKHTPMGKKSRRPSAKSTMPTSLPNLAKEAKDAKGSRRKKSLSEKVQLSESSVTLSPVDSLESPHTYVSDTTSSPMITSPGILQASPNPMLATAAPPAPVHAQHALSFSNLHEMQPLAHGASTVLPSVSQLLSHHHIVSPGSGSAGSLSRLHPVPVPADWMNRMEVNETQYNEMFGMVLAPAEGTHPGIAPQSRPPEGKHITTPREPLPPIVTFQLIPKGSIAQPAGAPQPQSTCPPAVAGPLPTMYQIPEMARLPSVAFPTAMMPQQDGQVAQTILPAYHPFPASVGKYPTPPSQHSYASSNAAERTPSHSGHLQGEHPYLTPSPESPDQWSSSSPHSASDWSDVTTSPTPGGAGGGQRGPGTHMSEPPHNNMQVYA
The target in assay [6] is Pro-neuregulin-1, membrane-bound isoform (Homo sapiens) (UniProt Q02297). The assay can be described thus: NRG1 binders on small-molecule microarrays, primary screen, psychiatric disease protein project, biochemical, small-molecule microarray, fluorescence 635/667 (AID 1075).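 Further: score combines 667 nm spot fluorescence with signal to noise.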 The conditions noted are these: NRG1 binding, 635 nm fluorescence, higher = more signal.
Sequence of Pro-neuregulin-1, membrane-bound isoform (Homo sapiens) (Q02297 whole entry, looked up, the tested form may be a part, canonical isoform): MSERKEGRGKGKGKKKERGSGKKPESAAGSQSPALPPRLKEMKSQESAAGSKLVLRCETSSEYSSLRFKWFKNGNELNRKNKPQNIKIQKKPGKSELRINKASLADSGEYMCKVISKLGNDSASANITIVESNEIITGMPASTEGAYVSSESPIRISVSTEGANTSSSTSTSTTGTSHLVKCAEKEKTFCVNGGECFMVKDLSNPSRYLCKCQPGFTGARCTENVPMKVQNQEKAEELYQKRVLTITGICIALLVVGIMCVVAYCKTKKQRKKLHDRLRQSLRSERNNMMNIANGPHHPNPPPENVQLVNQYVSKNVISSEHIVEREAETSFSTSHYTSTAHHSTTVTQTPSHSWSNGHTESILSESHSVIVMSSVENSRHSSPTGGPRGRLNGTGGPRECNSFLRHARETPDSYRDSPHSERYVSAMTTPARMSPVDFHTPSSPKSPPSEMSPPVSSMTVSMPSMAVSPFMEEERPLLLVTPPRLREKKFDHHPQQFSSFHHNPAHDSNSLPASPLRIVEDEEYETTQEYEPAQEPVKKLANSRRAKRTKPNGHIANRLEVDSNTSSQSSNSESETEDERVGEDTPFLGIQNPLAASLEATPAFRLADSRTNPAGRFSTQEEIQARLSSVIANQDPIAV
The subject of assay [7] is Neuregulin-1 EGF-like domain. The assay can be described thus: binders of neuregulin-1 EGF-like domain, primary screen, biochemical, small-molecule microarray, 635 nm fluorescence (AID 1081).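 Further: binding of the protein to compounds printed on small-molecule microarray slides.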 The conditions noted are these: small-molecule microarray binding, higher = more signal.
The nature of assay [8]: FRG1 promoter luciferase signal modulators, primary screen, FRG1 inhibition for FSHD, cell-based, C2C12 myotubes, firefly/Renilla luciferase, luminescence (AID 1084). The conditions noted are these: higher = more signal, called active from +8 up or from −8 down.
Assay [9] can be described thus: binders of probe aFST on microarray, primary screen, stem cell growth factor project, biochemical, small-molecule microarray, fluorescence 635/667 (AID 1086).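 Further: score merges 667 nm fluorescence with signal-to-noise of each printed compound spot.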 Conditions: higher = more signal.
Assay [10] can be described thus: binders of probe aHhip on microarray, primary screen, stem cell growth factor project, biochemical, small-molecule microarray, fluorescence 635/667 (AID 1087).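 Further: score merges spot fluorescence at 667nm with spot signal to noise ratio.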 Conditions: higher = more signal.

Active and inactive are the calls of the source.

`CCOC(=O)C1=C[C@@H](c2ccccc2)N(S(=O)(=O)c2ccc(C)cc2)[C@H]1c1ccccc1Cl`: the composite z-score in [1] was -0.508; in [2], 0.544; in [3], 0.168; in assay [4] it was 1.1; in assay [5] it was 1.5; in assay [6], 0.264. Further, the composite z-score was 0.857 in assay [7], 0.945 in assay [9] and -0.16 in assay [10]. Moreover, the z-score in assay [8] is -3.26 (inactive).

On to `O=C1O[C@@H](c2ccccc2)[C@@H](c2ccccc2)N2[C@@H](c3ccccc3OCCO)[C@]3(C(=O)Nc4ccc(C#CCCO)cc43)[C@@H](C(=O)N3CCCCCCC3)[C@H]12`, for which the composite z-score in assay [1] is 4.01; in [2], 2.76; in assay [3] it was 1.1; in assay [4], 1.47; in assay [5], 1.83; in assay [6], 2.86. In addition, the composite z-score came out at 1.35 in assay [7], 3.89 in assay [9] and 2.64 in assay [10]. The z-score in assay [8] was -3.55 (inactive).

Regarding `CCCC[C@@H]1C[C@H]1[C@@H](NC(=O)c1cccs1)c1ccc(C(F)(F)F)cc1`, the composite z-score in assay [1] was 0.211; in assay [2] it was -0.0988; in assay [3], -0.0783; in [4], -0.618; in [5], -0.845; in [6], -0.265. The composite z-score is -0.743 in assay [7], 0.0353 in assay [9] and 0.948 in assay [10]. For the same molecule, the z-score in assay [8] was -0.878 (inactive).

Consider `O=C1NC(=O)C2C1C=CC(C(O)c1cccc3ccccc13)N2Nc1ccc(Cl)cc1Cl` (stereo not given), for which the composite z-score was 0.475 in assay [1]; -0.974 in [2]; -0.0752 in assay [3]; 0.51 in assay [4]; 1.49 in [5]; 1.53 in assay [6]. The composite z-score is 1 in [7], 1.34 in assay [9] and -0.0994 in assay [10]. In addition, the z-score in assay [8] is -0.716 (inactive).

Take `COC(=O)[C@@]1(Cc2ccc(OC)cc2)[C@@H]2C(=CC(=O)[C@H]2CC(=O)C(=O)N(C)C)CN1C(=O)c1ccccc1`: the composite z-score is 0.928 in assay [1]; -0.262 in [2]; 0.0921 in assay [3]; 0.582 in assay [4]; 1.77 in assay [5]; 1.39 in assay [6]. For the same molecule, the composite z-score stood at 1.18 in assay [7], 1.97 in assay [9] and 0.177 in assay [10]. In addition, the z-score in [8] is 1.46 (inactive).

With `C=CCC(OC(C)=O)[C@@H]1[C@@H](N(Cc2ccc(-c3ccccc3)cc2)C(=O)Cc2ccc(F)cc2)c2cc(OCCCO)ccc2N1C(=O)Cc1ccc(OC)cc1` (stereo not given in full), the composite z-score in [1] was -0.134; in assay [2], 0.132; in [3], -0.172; in [4], 0.295; in assay [5] it was -0.437; in assay [6], 0.0936. In addition, the composite z-score was -0.438 in [7], 0.121 in assay [9] and -0.175 in [10]. Further, the z-score in [8] was -0.528 (inactive).

Take `COc1ccc(NC(=O)O[C@H]2[C@H](OC(=O)Nc3ccccc3)[C@H](OC(=O)Nc3ccccc3)[C@@H](OC)O[C@@H]2CO)cc1`: the composite z-score was 0.474 in assay [1]; 1 in [2]; 0.338 in assay [3]; 1.19 in assay [4]; 1.15 in assay [5]; 1.61 in assay [6]. Moreover, the composite z-score in [7] was 1.25; in assay [9], 0.803; in [10] it was 0.281. In addition, the z-score in assay [8] was -0.742 (inactive).

Turning to `COCCCNC(=O)[C@]1(CCS(=O)(=O)c2ccccc2)N=C(c2ccc(OCCCO)cc2)O[C@@H]1c1ccccc1N=[N+]=[N-]`, the composite z-score in assay [1] was 1.42; in [2], 0.769; in [3], 0.263; in [4] it was 1.11; in assay [5] it was 0.984; in assay [6], 0.977. Also, the composite z-score in assay [7] is 1.01; in assay [9], 1.98; in [10] it was -0.202. In [8], the z-score is 4.31 (inactive).

As to `C[N+](C)(C)CCCC[C@@H]1NC(=O)[C@H]2C[C@@H](C(=O)NCCCCCCN)[C@@H](c3ccc(O)cc3)N2C1=O`, the composite z-score in assay [1] came out at 0.239; in assay [2], 0.713; in assay [3], 0.0797; in [4], 0.575; in assay [5], 1.27; in [6], 1.99. In addition, the composite z-score worked out at 1.09 in assay [7], 0.901 in [9] and 0.373 in [10]. Besides, in assay [8], the z-score was -0.194 (inactive).

`C[C@]1(C(=O)NC2CC2)c2ccccc2C(=O)N(Cc2ccccc2)[C@H]1c1ccc(CO)cc1`: the composite z-score in assay [1] was 0.942; in [2] it was -0.729; in assay [3] it was -0.116; in assay [4], -0.796; in assay [5] it was -0.956; in assay [6], -0.145. Also, the composite z-score in assay [7] is 0.659; in [9], -0.346; in assay [10], -0.511. Also, the z-score in assay [8] was -1.69 (inactive).

As to `COC(=O)[C@@]1(Cc2ccc(OC)cc2)[C@H]2c3cc(C(=O)N4CCCC4)n(Cc4c(-c5ccccc5)noc4C)c3C[C@H]2CN1C(=O)c1ccccc1`, the composite z-score in [1] came to 0.194; in assay [2] it was 0.245; in assay [3] it was 0.336; in assay [4] it was 0.812; in assay [5] it was 1.71; in assay [6], 1.31. The composite z-score in [7] was 1.25; in assay [9] it was 1.73; in assay [10], 1.79. Moreover, the z-score in assay [8] is 0.44 (inactive).

In the case of `CN1C(=O)C2C=CC(C(O)c3cccc(O)c3)N(Nc3ccccc3)C2C1=O` (stereo not given), the composite z-score in assay [1] is -0.0512; in [2], -0.201; in assay [3] it was 0.0121; in assay [4], 0.518; in assay [5], 0.768; in [6], 1.9. The composite z-score stood at 1.25 in assay [7], 0.495 in assay [9] and 0.0808 in assay [10]. Further, the z-score in [8] is 0.737 (inactive).

As to `COCCOC(=O)N1C(=O)[C@@]2(c3cc(C#CC4=CCCCC4)ccc31)[C@H](C(N)=O)[C@H]1C(=O)O[C@H](c3ccccc3)[C@H](c3ccccc3)N1[C@@H]2c1ccccc1OCCO`, the composite z-score in assay [1] was 0.193; in assay [2], 0.33; in assay [3] it was -0.0105; in assay [4], 0.999; in assay [5] it was 1.07; in assay [6] it was 1.47. Also, the composite z-score in assay [7] amounted to 1.34; in [9] it was 0.306; in assay [10] it was 0.388. Also, in [8], the z-score was -0.343 (inactive).

In the case of `C[C@@H]1ON(c2ccc(C(=O)OC(C)(C)C)cc2)[C@H](c2ccc(O)cc2)[C@H]1C(=O)N1C(=O)OC[C@H]1Cc1ccccc1`, the composite z-score in [1] is -0.521; in [2] it was 0.707; in assay [3] it was -0.109; in assay [4], 0.8; in [5], 1.37; in assay [6], 0.803. The composite z-score was 1.05 in assay [7], 0.236 in [9] and -0.0645 in assay [10]. Moreover, the z-score in assay [8] is 0.0087 (inactive).

For the molecule `COCCCNC(=O)[C@@]1(Cc2ccccc2N=[N+]=[N-])N=C(c2ccc(OCCCO)cc2)O[C@H]1c1ccccc1`, the composite z-score in [1] was determined as 0.6; in assay [2], 2.55; in assay [3], 0.153; in [4] it was 0.904; in assay [5] it was 0.629; in assay [6] it was 1.38. In addition, the composite z-score in assay [7] came out at 1.17; in assay [9] it was 0.404; in assay [10], 0.212. Also, the z-score in assay [8] was -1.98 (inactive).

With `COCCOC(=O)N1C(=O)[C@@]2(c3cc(C#Cc4ccc(OC)cc4)ccc31)[C@H](c1ccc(O)cc1)N1[C@H](c3ccccc3)[C@H](c3ccccc3)OC(=O)[C@H]1[C@@H]2C(=O)N1CCCCCCC1`, the composite z-score in assay [1] is 2.84; in assay [2] it was 0.746; in assay [3], 0.0177; in [4] it was 0.178; in [5], 0.679; in assay [6], 0.326. For the same molecule, the composite z-score in [7] was 0.341; in assay [9] it was 2.46; in assay [10], 2.1. In assay [8], the z-score is 1.39 (inactive).
